Compound activity deposited in PubChem by several laboratories.
Most compounds without a hit are left out; they make up all but 2.1% or so of the library.
Calb FLC: C. albicans growth modulation with fluconazole; C. albicans CaCi-2 (fluconazole-resistant clinical isolate) + fluconazole, Alamar Blue growth, 48 h; 300,000 compounds, 0.57% hits; growth inhibition, % (test concentration not listed);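 active = growth inhibition above about 58% in most replicates, limit read from the data, passing the limit was not always enough; inconclusive = exactly half the replicates above a set limit; inactive = most replicates below a set limit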;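 also: all wells also contain fluconazole at 8 µg/ml as a sub-toxic cotreatment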
Fh CTSL1 inh: counter-screen for PFM18AAP inhibitors: inhibitors of F. hepatica cathepsin L1 | inhibition, % at 5.96 µM | AID 1906 | recombinant F. hepatica cathepsin L1, Z-Leu-Arg-MCA fluorescence | 300,000 compounds, 0.49% hits;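 active = inhibition above the mean of all tested compounds plus 3 SD, set per screening campaign, cut at about 17% in these data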
Rin1-Abl PPI inh: blocks binding of human Rin1 to Abl; 360,000 compounds, 0.4% hits; inhibition, % at 7.35 µM; P00519+Q13671; TR-FRET Rin1/Abl binding, biochemical; AID 588664; in the data active = inhibition above about 5%, passing the limit was not always enough
M18AAP inhibitor: PfM18AAP enzyme inhibition; recombinant PfM18AAP, H-Glu-NHMec fluorogenic cleavage; inhibition, % at 7.35 µM; 290,000 compounds, 1.2% hits; AID 1822;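 active = inhibition above the campaign mean inhibition over all tested compounds plus 3 SD, cut at about 28% in these data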
Each line names hits and unclear results; the compound was inactive in the other large screens.

N#CCCn1cc(/C=C2\NC(=S)N(c3ccccc3)C2=O)c(-c2ccc(F)cc2)n1	none
Cc1cc(C(=O)N(NC(=O)C(C)C)c2ccccc2)cs1	none
O=C(Nc1nnc(-c2ccncc2)o1)c1ccc2ccccc2c1	Calb FLC 90.1
Oc1c(Cl)cc(CN2CCCCC2)c2cccnc12	Rin1-Abl PPI inh 11.7
Cc1oc(=O)c(NC(=O)c2cccc(Cl)c2)cc1C(=O)c1ccccc1	Fh CTSL1 inh 55.0
COc1cc(OC)c(OC)cc1CNCCNC(=O)c1ccco1	none
O=C1CCc2cc(S(=O)(=O)NCCc3ccccc3)cc3c2N1CC3	none (no result: M18AAP inhibitor)
Cc1ccc(OCCn2c(SCCO)nc3c(N)ncnc32)cc1	none
CCOC(=O)N1CCN(Cc2ccc(O)c3ncccc23)CC1	Calb FLC 82.4 (no result: Rin1-Abl PPI inh)
COc1ccc(C(=O)OCC(=O)c2ccc(C3CCCCC3)cc2)cc1	none
COCCNC(=O)Cn1nc(-c2ccc(C)cc2)ccc1=O	none (no result: Fh CTSL1 inh)
CCOC(=O)C1=C[C@@H](C(C)(C)C)N(S(=O)(=O)c2ccccc2C)[C@H]1c1ccc(Cl)cc1	none (no result: Calb FLC, Fh CTSL1 inh, M18AAP inhibitor)
COC(=O)N/N=C/c1ccc(-c2cc(Cl)cc(Cl)c2)o1	Calb FLC 78.9
CCN(CC)C(=O)c1ccc(S(=O)(=O)c2ccccc2)cc1	none
Cc1ccc(C(=O)Cn2ncsc2=N)cc1	Fh CTSL1 inh 61.9
COc1ccc(-c2nnc(NC(=O)c3ccc(S(=O)(=O)N4CCCc5ccccc54)cc3)o2)cc1	Calb FLC 101.3
Cc1ccc(CNC(=O)CSCc2cccc(F)c2)cc1	Calb FLC 93.9
COc1cccc(-c2nnc(NC(=O)c3ccc4ncsc4c3)o2)c1	Calb FLC 107.0
N#Cc1cnc(SCCc2ccccc2)nc1N	none
COC(=O)N/N=C/c1ccc(-c2cccc(Cl)c2)o1	Calb FLC inconclusive
CNC(=O)/C(=C\c1ccc([N+](=O)[O-])cc1)NC(C)=O	none
Cc1nn(C)cc1/C=N\NC(=O)c1ccc2c(c1)c(C)c(C)n2Cc1ccccc1	none
COc1ccccc1N1CCN(C2CCCN(C(=O)c3snnc3C)C2)CC1 (centres undefined)	none
CCOC(=O)C1=C(COC(=O)Cc2ccccc2[N+](=O)[O-])NC(=O)NC1C (centres undefined)	none (no result: Calb FLC, Fh CTSL1 inh, M18AAP inhibitor)
CCOC(=O)NC1(NCc2ccccc2)Oc2ccccc2O1	M18AAP inhibitor 54.2
c1ccc(Sc2ncccn2)nc1	none
N#CC[C@H](Cc1ccccc1)N1CCN(Cc2ccccc2)CCC1=O	none
Oc1ccc(CN2CCN(c3ccccc3)CC2)c2cccnc12	none
CCC(=O)N(CCC(c1ccccc1)c1ccco1)Cc1cccs1 (centres undefined)	Fh CTSL1 inh 37.6
C=CCn1c(O)c(N=NC(=S)Nc2ccccc2C)c2cc(S(=O)(=O)N3CCOCC3)ccc21	Calb FLC 105.9
COC(=O)c1cc(N=CC2=C(O)CC(C)(C)CC2=O)cc(C(=O)OC)c1	M18AAP inhibitor 29.6
O=C(CCl)NCc1cc(-c2ccc(Cl)cc2)no1	Fh CTSL1 inh 34.6
CCc1ccc(C(=O)NNc2ccc(F)cc2)cc1	Calb FLC 79.8
Cc1cccc(C(=O)NC(=S)NCc2ccccc2)c1	none (no result: M18AAP inhibitor)
OC(c1cc(-c2ccc(Cl)cc2)nc2ccccc12)C1CCCCN1 (centres undefined)	Calb FLC 93.9
COc1ccccc1NC1=C(N2CCCCC2)C(=O)c2ccccc2C1=O	Calb FLC 92.7, Fh CTSL1 inh 61.9
CCN1CCN(C2=C(NS(=O)(=O)c3ccc(NC(C)=O)cc3)C(=O)c3ccccc3C2=O)CC1	none
CCN(CC)C(=O)CSc1nnc([C@@H](N)C(C)C)o1	Fh CTSL1 inh 32.7
Cc1ccc(S(=O)(=O)N2CCCCC2CCNC(=O)C(=O)NCc2ccccc2C)cc1 (centres undefined)	none (no result: M18AAP inhibitor)
CCOC(=O)C(C)Sc1cc(CS(=O)(=O)c2ccccc2)nc(-c2ccccc2)n1 (centres undefined)	none
CCCCN(C=O)c1c(CC)nc2c(OCc3ccccc3C)cccn12	none (no result: Calb FLC, Fh CTSL1 inh, M18AAP inhibitor)
COc1ccc(CN(C)C(=O)c2cccc(NS(=O)(=O)c3ccccc3)c2)cc1F	none
O=C(COC(=O)c1ccc([N+](=O)[O-])s1)Nc1ccccc1	Fh CTSL1 inh 74.3
O=C1C(Nc2cccc(O)c2)=C(N2CCCCC2)C(=O)c2ccccc21	Fh CTSL1 inh 86.3
CCn1c(COc2cccc(C)c2)nnc1SCC(=O)CC(=O)Nc1ccccc1OC	Fh CTSL1 inh 17.1
COc1cc([N+](=O)[O-])cc(/C=N/NC(=O)c2ccc(NC(=O)c3ccc(C)cc3)cc2)c1O	Calb FLC 101.8 (no result: Fh CTSL1 inh)
Oc1ccc(Cc2ccccc2)c2cccnc12	none (no result: Calb FLC, Fh CTSL1 inh, M18AAP inhibitor)
O=C1CC(NCCC2=CCCCC2)C(=O)N1c1cccc(Cl)c1Cl (centres undefined)	Fh CTSL1 inh 17.7 (no result: Rin1-Abl PPI inh)
C/C(CC(=O)Nc1ccc(Cl)c(Cl)c1)=N\NC(N)=S	Fh CTSL1 inh 30.3
COc1ccc(C(=O)Nc2cc(C(=O)c3ccccc3)c(C)oc2=O)cc1	Fh CTSL1 inh 18.2
COc1ccc2c(c1)C(=NNc1ccc(C(=O)O)cc1)c1cc(OC)ccc1-2	none
C#CC(=O)N(c1ccc(OC)cc1OC)C(C(=O)NC1CCCC1)c1cccs1 (centres undefined)	Fh CTSL1 inh 29.5
CN1/C(=C/c2cccc[n+]2CCO)Sc2ccccc21	none
O=C(COC(=O)c1ccc([N+](=O)[O-])s1)NCc1ccccc1	Fh CTSL1 inh 57.3
Cc1ccc(NNC(=O)Nc2ccc(Cl)cc2)nn1	M18AAP inhibitor 31.5
OC(c1ccc(Cl)cc1)c1nccc2ccccc12 (centres undefined)	none
COc1ccc(NC(=O)N2CCN(CCC#N)CC2)cc1	Fh CTSL1 inh 16.9
O=C(O)c1cnc(-c2ccccc2)nc1Sc1ccc(Cl)cc1Cl	Calb FLC 106.0
OCc1ccc(O)c2ncccc12	Calb FLC 106.8
Cc1sc2ncnc(N3CCC(C(=O)NNC(=O)COc4cccc(C(F)(F)F)c4)CC3)c2c1C	none (no result: M18AAP inhibitor)
O=C(/C=C/c1ccc(O)cc1)c1ccc(NC2=C(N3CCCCC3)C(=O)c3ccccc3C2=O)cc1	Fh CTSL1 inh 32.8
CCNc1nc(N)nc(-c2cc(Cl)ccc2O)n1	Calb FLC 80.2
Cc1cccc(NC(=O)c2sc3nc(N)c(C#N)cc3c2N)c1	M18AAP inhibitor 28.1
CCN1CCN(C2=C(NS(=O)(=O)c3ccc(C)cc3)C(=O)c3ccccc3C2=O)CC1	M18AAP inhibitor 31.4
O=C(CSc1nc2ccccc2n1CC(=O)N1CCCC1)N1CCN(C(=O)c2ccco2)CC1	Fh CTSL1 inh 27.0
O=C(Cn1ncc2c(=O)oc3ccccc3c21)N(Cc1ccco1)C1CCCCC1	Fh CTSL1 inh 44.4
Cn1c(=O)c2cc(NC(=O)NCCc3ccccc3)ccc2n1Cc1ccc(F)cc1	none (no result: Calb FLC, Fh CTSL1 inh, M18AAP inhibitor)
COC(=O)C1=C(C)OC(N)=C(C#N)C1c1c(C)nn(C)c1C (centres undefined)	none
CCOc1ccc(S(=O)(=O)Nc2cc(Sc3ncn[nH]3)c3oc(=O)sc3c2)cc1	M18AAP inhibitor 29.1 (no result: Rin1-Abl PPI inh)
CCC(CC)c1nnc(NC(=O)c2ccc([N+](=O)[O-])cc2)s1	none
Brc1ccc(C2=CSC3=NCCN23)cc1	none
O=C(Cc1noc2ccccc12)NNC(=S)Nc1ccccc1	M18AAP inhibitor 30.4
N#CC1=C(N)Oc2n[nH]c(-c3ccccc3)c2C1c1cccnc1 (centres undefined)	none
COc1ccc(C2NC(=O)N(CCCC(=O)O)C(C)=C2C(=O)OCc2ccccc2)cc1 (centres undefined)	none (no result: Rin1-Abl PPI inh, M18AAP inhibitor)
CCCCNC(=O)C1(C)CCCCN1C(=O)c1cc2ccccc2s1 (centres undefined)	none (no result: Calb FLC, Fh CTSL1 inh, M18AAP inhibitor)
